Laboratory results published in PubChem BioAssay AID1159580 (chemical genetic matrix, 2015).
Where “and” joins values, the source holds several entries; their conditions need not be identical. Identical values can stand only once. The campaign covered roughly 5,500 compounds. About 2,000 (36%) were called active. Not shown: some 18% with an inconclusive outcome. No stated cut-off is given here; in the data, active means normalized growth mostly below about 0.91 (no sharp cut-off); inconclusive means no clear call, values can overlap the other calls; inactive means mostly above about 0.92. The list shows a part of the results.

Assay: chemical genetic growth profiling, strain panel (AID 1159580);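 further: tested at 20 µM; growth read once vehicle control cultures reached saturation at 30 °C; 1 = growth at the plate median or of vehicle wells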
Conditions: S. cerevisiae deletion strains, growth OD

Measured: normalized growth

C[C@]12CCC(=O)C=C1CCC1C2C(=O)C[C@@]2(C)C1CC[C@]2(O)C(=O)CO (stereo partly drawn)
inactive: locus YAL013W, strain DEP1, stronger effect = lower value 1 | locus YAL021C, strain ccr4, stronger effect = lower value 1.01 | locus YAL026C, strain drs2, stronger effect = lower value 1 | locus YAL030W, strain snc1, stronger effect = lower value 1 | locus YBL061C, strain skt5, stronger effect = lower value 1 | locus YBR009C, strain hhf1, stronger effect = lower value 0.992 | locus YBR021W, strain FUR4, stronger effect = lower value 1 | locus YBR023C, strain chs3, stronger effect = lower value 1.01 | locus YBR171W, strain sec66, stronger effect = lower value 1.01 | locus YBR229C, strain ROT2, stronger effect = lower value 1 | locus YBR231C, strain swc5, stronger effect = lower value 0.986 | locus YBR279W, strain paf1, stronger effect = lower value 1 | locus YCL011C, strain gbp2, stronger effect = lower value 1.01 | locus YCL016C, strain dcc1, stronger effect = lower value 1 | locus YCL029C, strain bik1, stronger effect = lower value 1.01 | locus YCL061C, strain MRC1, stronger effect = lower value 0.999 | locus YCL069W, strain vba3, stronger effect = lower value 1 | locus YCR088W, strain abp1, stronger effect = lower value 1.01 | locus YDL005C, strain med2, stronger effect = lower value 0.993 | locus YDL035C, strain GPR1, stronger effect = lower value 1.02 | locus YDL040C, strain nat1, stronger effect = lower value 1 | locus YDL074C, strain BRE1, stronger effect = lower value 1.05 | locus YDL101C, strain DUN1, stronger effect = lower value 1 | locus YDL134C, strain PPH21, stronger effect = lower value 0.986 | locus YDL185W, strain tfp1, stronger effect = lower value 1.01 | locus YDL192W, strain arf1, stronger effect = lower value 1.02 | locus YDR001C, strain nth1, stronger effect = lower value 1 | locus YDR069C, strain doa4, stronger effect = lower value 0.988 | locus YDR101C, strain arx1, stronger effect = lower value 1.04 | locus YDR137W, strain rgp1, stronger effect = lower value 1.01 | locus YDR159W, strain sac3, stronger effect = lower value 0.981 | locus YDR162C, strain NBP2, stronger effect = lower value 0.984 | locus YDR195W, strain ref2 0.973 | locus YDR297W, strain sur2, stronger effect = lower value 1 | locus YDR318W, strain mcm21, stronger effect = lower value 0.986 | locus YDR334W, strain swr1, stronger effect = lower value 1.01 | locus YDR335W, strain msn5, stronger effect = lower value 1.01 | locus YDR388W, stronger effect = lower value 1.01 | locus YDR392W, strain spt3, stronger effect = lower value 0.929 | locus YDR502C, strain sam2, stronger effect = lower value 1.01 | locus YEL003W, strain gim4, stronger effect = lower value 1.01 | locus YEL037C, strain rad23, stronger effect = lower value 1.01 | locus YEL061C, strain CIN8 (second series), stronger effect = lower value 1.01 | locus YEL061C, strain CIN8, stronger effect = lower value 0.998 | locus YER015W, strain faa2, stronger effect = lower value 1 | locus YER016W, strain bim1, stronger effect = lower value 1 | locus YER110C, stronger effect = lower value 1.01 | locus YER111C, strain swi4, stronger effect = lower value 1 | locus YER155C, strain BEM2 (second series), stronger effect = lower value 1 | locus YER155C, strain BEM2, stronger effect = lower value 1 | locus YER167W, strain BCK2, stronger effect = lower value 0.994 | locus YFR010W, strain ubp6, stronger effect = lower value 1 | locus YGL078C, strain dbp3, stronger effect = lower value 1.02 | locus YGL086W, strain mad1, stronger effect = lower value 1.02 | locus YGL167C, strain pmr1, stronger effect = lower value 1 | locus YGL173C, strain kem1, stronger effect = lower value 1.01 | locus YGL227W, strain vid30, stronger effect = lower value 1 | locus YGL240W, strain doc1, stronger effect = lower value 0.975 | locus YGL248W, strain PDE1, stronger effect = lower value 0.984 | locus YGL253W, strain hxk2, stronger effect = lower value 1.01 | locus YGR078C, strain PAC10, stronger effect = lower value 0.986 | locus YGR135W, strain pre9, stronger effect = lower value 0.968 | locus YGR229C, strain SMI1, stronger effect = lower value 0.989 | locus YGR252W, strain gcn5, stronger effect = lower value 0.976 | locus YHR013C, strain ard1, stronger effect = lower value 0.979 | locus YHR027C, strain rpn1, stronger effect = lower value 1.01 | locus YHR030C, strain SLT2, stronger effect = lower value 0.995 and 0.999 | locus YHR079C, strain IRE1 (second series), stronger effect = lower value 1.01 | locus YHR079C, strain IRE1, stronger effect = lower value 0.985 | locus YHR094C, strain hxt1, stronger effect = lower value 0.996 | locus YHR129C, strain ARP1, stronger effect = lower value 1 | locus YHR142W, strain chs7, stronger effect = lower value 1.02 | locus YHR200W, strain rpn10, stronger effect = lower value 0.999 | locus YIL066C, strain RNR3, stronger effect = lower value 0.987 | locus YIL073C, strain SPO22, stronger effect = lower value 1.04 | locus YIL125W, strain kgd1, stronger effect = lower value 1.01 | locus YIR030C, strain dcg1, stronger effect = lower value 0.997 | locus YJL092W, strain hpr5, stronger effect = lower value 1.01 | locus YJL095W, strain BCK1 (second series), stronger effect = lower value 1.01 | locus YJL095W, strain BCK1, stronger effect = lower value 0.975 and 0.986 | locus YJL115W, strain asf1, stronger effect = lower value 1.01 | locus YJL129C, strain trk1, stronger effect = lower value 1.01 | locus YJL134W, strain LCB3, stronger effect = lower value 1 | locus YJL154C, strain vps35, stronger effect = lower value 1.02 | locus YJL164C, strain tpk1, stronger effect = lower value 0.996 | locus YJL166W, strain qcr8, stronger effect = lower value 0.987 | locus YJL168C, strain set2, stronger effect = lower value 1.01 | locus YJL187C, strain SWE1 (second series), stronger effect = lower value 0.994
